Data from PubChem BioAssay AID463173 (ICCB-Longwood Screening Facility, Harvard Medical School, 2010).
The whole screen tested about 52,000 compounds, of which about 1,700 (3.3%) were called active. The full list was thinned out, with actives kept by preference. A number with no mark means an inactive call. Cut-off read from the data, not from the text of the source: active = survival mostly below about 52% (no sharp cut-off); inactive = mostly above about 56%.

system: Wild type; test: S. aureus survival, RN4220 and DeltatarO strains – OD600, teichoic acid synthesis inhibitors, primary screen (AID 463173); settings: S. aureus RN4220 wild type/DeltatarO growth, OD600, 18 h, hits give low values, screened at 18.75 µg/mL (by protocol)

| SMILES | survival |
| --- | --- |
| Cc1ccc(-c2cc(C(=O)Oc3ccc(C#N)cc3)no2)cc1C | 82% |
| COc1cc(OC)c(OC)cc1CN1CCc2nc(N3CCN(C)CC3)ncc2C1 | 82% |
| Cc1cccc(OCC(=O)Nc2cccc(C(=O)OCc3cc(=O)n4c(C)csc4n3)c2)c1 | -6% (active) |
| CSc1ccc(CNC(=O)c2ccccc2NC(=O)c2nsc3ccccc23)cc1 | 90% |
| COc1ccccc1NC(=O)c1sc2cccc(Cl)c2c1Cl | 71% |
| CN1CCN(C(=O)C(=O)Nc2c3c(nn2-c2ccc(F)cc2)CSC3)CC1 | 81% |
| CCOc1ccc(-n2c(C)nc3cc(C(=O)NCCC4=CCCCC4)ccc32)cc1 | -6% (active) |
| CN(C)C(=O)c1ccc(N(C)S(=O)(=O)c2ccccc2)cc1 | 113% |
| CCC1=Nc2cc(C(=O)N3CCC(C)CC3)ccc2Sc2ccc(C)cc21 | -1% (active) |
| CCn1c2ccccc2c2cc(CN3CCN(Cc4ccco4)CC3)ccc21 | 104% |
| COc1ccc(OC)c(NC(=O)c2nc(SCc3ccc(F)cc3)ncc2Cl)c1 | 100% |
| COc1cc(OC)c(NC(=O)CCCn2nc(C)c3c(C)n(-c4ccccc4)nc3c2=O)cc1Cl | 0% (active) |
| CCc1ccc(-c2nn(-c3ccc(OC)cc3)c3c2cnc2ccc(OC)cc23)cc1 | 9% (active) |
| Cc1ccc(C)c(N2CCN(S(=O)(=O)c3ccc4[nH]c5c(c4c3)CCCC5)CC2)c1 | -4% (active) |
| O=C(NCC(c1ccc2c(c1)OCO2)N1CCN(c2ccc(F)cc2)CC1)c1cccc([N+](=O)[O-])c1 (configuration not stated) | 83% |
| COc1ccc(CC(=O)NCc2ccc3c(c2)CCN3C(C)=O)cc1OC | 78% |
| Cc1ccc(-n2ncc(C(=O)NCc3ccccc3C)c2-n2cccc2)cc1 | 88% |
| COc1ccc(NC(=S)N(Cc2ccco2)Cc2cc3cc(C)c(C)cc3[nH]c2=O)cc1 | 103% |
| CCc1nn2c(-c3ccccc3OC)ccnc2c1-c1ccccc1 | -12% (active) |
| COCC(C)NC(=O)C1=CC(c2ccc3c(c2)OCO3)=NS(=O)(=O)N1C (configuration not stated) | 103% |
| CC1CC(C)CN(C(=O)c2ccc(Cl)cc2)C1 (configuration not stated) | 117% |
| CCCCN(CC)C(=O)CSc1nc2n[nH]c(C)c2c(=N)n1-c1cccc(OC)c1 | 120% |
| CCOc1ccc(CCNC(=O)c2cc3c(s2)-c2ccccc2OC3)cc1OCC | 90% |

| SMILES | survival |
| --- | --- |
| CCn1c(=O)c2cc(C(=O)NCc3ccc(F)cc3Cl)sc2c2ccccc21 | 81% |
| COc1cc(Cl)c(C)cc1NC(=O)c1cnn(-c2ccc(C)cc2)c1-n1cccc1 | 65% |
| COc1ccc(-n2nc3c(N4CCC(C(=O)NC5CCCCC5)CC4)nnc(C)c3c2C)cc1 | 73% |
| COc1ccc(-n2ccnc(NCc3cccs3)c2=O)cc1 | -3% (active) |
| COc1ccc(NC(=O)CCNS(=O)(=O)c2cccc3nonc23)c(OC)c1 | 67% |
| COc1ccc(N2CCN(CC(O)COc3ccc(C(C)C)c(C)c3)CC2)cc1 (configuration not stated) | 85% |
| N#Cc1c(-n2ncnc2-c2cccc(Cl)c2)sc2c1CCCCC2 | 58% |
| CCc1nn(CC(=O)NC2CC2)c(=O)c2cc3ccccc3n12 | 121% |
| COc1ccc2c(CNCc3cccs3)c(C(=O)O)n(Cc3ccccc3F)c2c1 | 89% |
| CCOc1cc(C(Nc2cc(C)ccn2)c2ccc3cccnc3c2O)ccc1OC (configuration not stated) | 145% |
| CC(C)CCOc1ccc(C2N=C(N)Nc3nc4ccccc4n32)cc1 (configuration not stated) | -15% (active) |
| COCCNC(=O)CCn1c(=O)c2cc(OC)c(OC)cc2n(CC(=O)Nc2ccccc2OC)c1=O | 89% |
| Cc1nc2c(C(=O)NCCc3ccccc3)cnn2c(C)c1Cc1c(F)cccc1Cl | 71% |
| CCOc1ccc(CCNC(=O)Cn2ncc3c(=O)oc4ccc(C)cc4c32)cc1 | 80% |
| CCn1ccc2c(OCC(=O)NCc3ccccc3)cccc2c1=O | 66% |
| COc1cccc(C(=O)N2c3cc(C)ccc3C(C)(c3ccccc3)CC2(C)C)c1 (configuration not stated) | 1% (active) |
| N#C/C(=C\c1ccc(-c2ccc(F)cc2F)o1)c1nc2ccccc2[nH]1 | 38% |
| CCOC(=O)c1noc2ncn(CC(=O)Nc3ccc(F)cc3Cl)c(=O)c12 | -6% (active) |
| CCn1c(=O)cc(SCC(=O)NCc2ccc(F)cc2Cl)c2ccccc21 | 91% |
| CCCCNC(=O)c1cc2n(n1)CCCN(Cc1ccc(C)cc1)C2=O | 0% (active) |
| COc1ccc(NC(=O)N2CCN(c3cc(-c4noc(C)n4)ccc3C)CC2)c(OC)c1 | 133% |
| O=C(NCCc1csc2nc(-c3ccccc3F)nn12)C(=O)Nc1cc(F)ccc1F | 63% |
| COc1cccc(C(=O)Nc2cccc(C(=O)OCc3cc(=O)n4c(C)csc4n3)c2)c1 | 133% |

| SMILES | survival |
| --- | --- |
| COc1ccc(-n2cc(C(=O)N(C)c3cc(C)ccc3OC)c3ccccc3c2=O)cc1 | 114% |
| Cc1ccc(-c2nn(CC(=O)NC3CCCCC3)c3c2cnc2ccccc23)cc1 | 75% |
| O=C(CSc1nc2c([nH]c3ccccc32)c(=O)n1-c1ccccc1)N1CCCc2ccccc21 | 128% |
| CCOc1ccc(Nc2c(S(=O)(=O)c3ccccc3)cnc3ccccc23)cc1 | 38% |
| CCOC(=O)c1c(-c2ccccc2)oc2ccc(NS(=O)(=O)c3ccc(C)cc3)cc12 | 28% |
| COc1ccc(C(=O)/C=C/c2cn(CC(O)CN3CCc4ccccc43)c3ccccc23)cc1OC (configuration not stated) | 87% |
| Cc1ccc(C)c(Oc2nc3c(c(=O)n(C)c(=O)n3C)n2Cc2ccccc2)c1 | 73% |
| Cc1ccc(C(=O)CC2(O)C(=O)N(Cc3ccccc3F)c3ccccc32)cc1 (configuration not stated) | 71% |
| O=c1c2ccccc2nc(N2CCN(c3cccc(Cl)c3)CC2)n1-c1ccccc1 | 81% |
| Cc1ccc(C)n1-c1nnc(N2CCCC(C(=O)NCc3cccc(F)c3)C2)s1 (configuration not stated) | 81% |
| Cc1ccc(C)c(N2CCN(C(=O)C3CCN(S(=O)(=O)c4cn(C)cn4)CC3)CC2)c1 | 75% |
| Cc1ccccc1C(=O)Nc1ccc(OCc2cc(=O)n3cccc(C)c3n2)cc1 | 72% |
| Cc1ccc2ncc(S(=O)(=O)c3ccccc3)c(N3CCCCC3C)c2c1 (configuration not stated) | 0% (active) |
| Cc1ccccc1NC(=O)c1c(NC(=O)C(F)(F)F)sc2c1CCCCC2 | 1% (active) |
| O=C(Nc1c[nH]c2cc(Cl)ccc2c1=O)N1CCCCC1 | 85% |
| Cc1nc2c(C(=O)NCCc3ccccc3)c[nH]n2c(=O)c1Cc1ccc(F)cc1Cl | -15% (active) |
| Cc1nc(C)c(CC(=O)O)c(=O)[nH]1 | 112% |
| Cc1cccc(N2CCN(Cc3nnc(-c4ccccc4C)o3)CC2C)c1 (configuration not stated) | 21% |
| COc1cccc(-c2cc(C(F)(F)F)nc(NCc3ccc(F)cc3)n2)c1 | 0% (active) |
| COc1ccc(CNS(=O)(=O)c2cc3c(cc2C)n(C)c(=O)c(=O)n3C)cc1 | 77% |
| COc1ccccc1C(=O)NC(=O)Nc1ccc(-n2nc(C(F)(F)F)cc2C(F)(F)F)cc1 | 101% |
| COc1cccc(-c2nc(CS(=O)(=O)CC(=O)NCc3cccc(Cl)c3)c(C)o2)c1 | 82% |
| CCOc1ccc(NC(=O)C(CC)n2c(=O)c(-c3ccccc3NC(C)=O)nc3ccccc32)cc1 (configuration not stated) | 64% |

| SMILES | survival |
| --- | --- |
| CCCCC(=O)Nc1ccc(OCc2cc(=O)n3c(C)csc3n2)cc1 | 87% |
| CCOc1cc(-c2nc(-c3ccc(-c4ccccc4)nc3OCC)no2)cc(OCC)c1OCC | 60% |
| Cc1cccc(N2CCN(C(c3ccc(F)cc3)c3nnc(-c4ccccc4)o3)CC2)c1C (configuration not stated) | 28% |
| Cc1ccc(Cn2ccnc2SCC(=O)Nc2nnc(C)s2)cc1 | 65% |
| Cc1nn2c(C)c(C(=O)N3CCN(c4ccc(Cl)cc4)CC3)cnc2c1-c1ccc(F)cc1 | 72% |
| CC1(CCC(=O)O)NNC(=S)NN1 | 101% |
| COc1ccc(CCNC(=O)CCn2c(=O)c3ccccc3n(Cc3ccccc3)c2=O)cc1OC | 97% |
| Cc1ccccc1NC(=O)c1c(NC(=O)c2ccccc2F)sc2c1CCC(C)C2 (configuration not stated) | 82% |
| CCn1c2c(c(=O)n3ncc(C(=O)Nc4ccc(Cl)cc4C)c13)CN(Cc1ccc(OC)cc1)CC2 | 76% |
| CCCn1c2ccccc2c2cnn(CC(=O)NC(C)CC)c(=O)c21 (configuration not stated) | 64% |
| Oc1ccccc1-c1nc(/C=C/c2ccccc2Cl)no1 | 81% |
| COCCNC(=O)C(=O)Nc1c2c(nn1-c1ccccc1)CS(=O)(=O)C2 | 76% |
| Cc1cccc2cc(C#N)c(SCC(=O)NCC3CCCO3)nc12 (configuration not stated) | 103% |
| CCC(Sc1nc(-c2ccccc2F)nc2c1Cc1c(CO)cnc(C)c1O2)C(=O)Nc1cc(C)ccc1C (configuration not stated) | 87% |
| Cc1cc(C)n(-c2nc3ccccc3nc2Nc2ccc(Cl)cc2Cl)n1 | 86% |
| COc1ccc(Cl)cc1NC(=O)C(C)N1Cc2ccccc2C1=O (configuration not stated) | 85% |
| CCc1nc2ccccc2n1CCCCOc1ccccc1C | 24% (active) |
| Cc1nc2nc(NC(=O)c3ccc(F)cc3)[nH]n2c(=O)c1Cc1ccccc1 | 88% |
| Cc1ccc(-n2ncc3c(N4CCN(Cc5ccccc5)CC4)ncnc32)cc1 | 131% |
| CC1CCN(S(=O)(=O)c2ccc3c(c2)N(CC(=O)N2CCN(c4ccccc4)CC2)C(=O)CO3)CC1 | 87% |
| CCOC(=O)N1CCN(C(=O)c2c(C)nn(-c3cccc(C)c3)c2-n2cccc2)CC1 | -3% (active) |
| CCc1ccc(-c2cc(C)no2)cc1S(=O)(=O)Nc1ccc(C)cn1 | 14% (active) |
| O=C(COc1ccc(Cl)cc1)Nc1nnc(S(=O)(=O)N2CCc3ccccc32)s1 | 12% (active) |
